dFosB act-1 – enhances mouse delta FosB homodimer DNA binding; P13346; purified delta FosB, TAMRA-CDK5 oligo fluorescence polarization; percent of positive-control signal above neutral wells; activation, % at 25 µM; 0.99% of 340,000 active; AID 493131;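 active = mean activation above about 17%, with every replicate also reaching it, limit read from the data, passing the limit was not always enough; inconclusive = only one of the two conditions met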
Target sequence (P13346 whole entry, looked up): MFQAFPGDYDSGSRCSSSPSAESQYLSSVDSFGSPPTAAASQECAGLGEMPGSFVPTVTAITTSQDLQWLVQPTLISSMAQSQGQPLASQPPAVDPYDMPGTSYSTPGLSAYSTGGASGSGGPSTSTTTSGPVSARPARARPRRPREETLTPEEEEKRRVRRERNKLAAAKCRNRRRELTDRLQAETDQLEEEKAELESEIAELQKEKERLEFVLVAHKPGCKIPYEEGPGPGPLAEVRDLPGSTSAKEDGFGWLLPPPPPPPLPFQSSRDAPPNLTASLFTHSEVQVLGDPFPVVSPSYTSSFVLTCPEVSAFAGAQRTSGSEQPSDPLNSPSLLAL
Efa HMGR inh – E. faecalis class II HMG-CoA reductase inhibition; 0.41% of 190,000 active; inhibition, % at 10 µM; purified E. faecalis HMGR, NADPH absorbance 340 nm kinetic; AID 1066;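 active = inhibition above a set limit, the median over all tested compounds plus 3 SD, cut at about 9.5% in these data; inconclusive = no clear call, values can overlap the other calls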;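 also: enzyme runs in reverse so mevalonate oxidation gives rising NADPH absorbance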
14-3-3 Bad PPI – disrupts binding of bovine 14-3-3 zeta to phospho-Bad peptide; 0.71% of 220,000 active; P63103; TR-FRET 14-3-3zeta/Dy647-pBad peptide displacement, 1 h; inhibition, % at 21.7 µM;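 active = inhibition above about 70%, limit read from the data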
Target sequence (P63103 whole entry, looked up): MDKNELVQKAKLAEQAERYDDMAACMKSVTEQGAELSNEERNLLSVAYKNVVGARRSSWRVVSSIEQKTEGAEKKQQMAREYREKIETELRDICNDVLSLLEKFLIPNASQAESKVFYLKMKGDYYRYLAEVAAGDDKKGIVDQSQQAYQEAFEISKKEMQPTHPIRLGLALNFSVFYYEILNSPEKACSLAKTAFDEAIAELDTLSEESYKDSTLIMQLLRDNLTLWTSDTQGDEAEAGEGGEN
p47phox inh – blocks human p47phox regulatory protein of NADPH oxidases | P14598 | inhibition, % at 24.7 µM | 0.53% of 220,000 active | p47phox/p22phox peptide binding, fluorescence polarization, 2 h;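 active = inhibition above about 30%, limit read from the data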
dFosB act-2 – delta FosB (mouse) homodimer activation. activation, % at 24.9 µM. AID 588690. purified delta FosB, TAMRA-CDK5 oligo fluorescence polarization; normalised: neutral wells 0, positive control 100. 2,400 tested, under 10 active. shares compounds with dFosB act-1;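 active = highest replicate activation at or above 34% and every replicate reaching that threshold; inconclusive = meets only one of the two criteria; inactive = meets neither criterion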;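 also: higher polarization means more probe DNA bound by delta FosB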
Numbers stand for hits; 0 = inactive; ? = inconclusive; - = not tested or not shown. Compounds with a hit are over-represented: about 1.9% of the library has one in this group of screens.

SMILES | dFosB act-1 | Efa HMGR inh | 14-3-3 Bad PPI | p47phox inh | dFosB act-2
Cc1ccc2c(c1)CC(C)N2S(=O)(=O)c1nnc(NC(=O)CC(C)C)s1 (stereo not drawn) | 27 | - | - | - | 0
Clc1ccc2[nH]c3c(NCCCN4CCOCC4)ncnc3c2c1 | 22 | 0 | 0 | 0 | 0
O=C(O)c1ccc(/C=N/Nc2nc3ccccc3[nH]2)cc1 | 25 | - | 0 | 0 | 0
Cc1cn(-c2cc(NC(=O)c3ccc(C)c(NC(=O)c4cccc(-c5cn[nH]c(=O)c5)c4)c3)cc(C(F)(F)F)c2)cn1 | 41.3 | - | - | - | 0
CCOC(=O)c1cccc(NC(=O)CSc2nnc(COc3ccccc3C)o2)c1 | 0 | 0 | 0 | 0 | -
COc1ccc(C(=O)CCS(=O)(=O)c2ccc(C)cc2)cc1 | 0 | - | - | - | -
Cc1ccc(CSCC(=O)N/N=C/c2ccc(OCC(=O)Nc3ccc(C)cc3)cc2)cc1 | 27 | 0 | 0 | 0 | 0
C=CCN(c1ccccc1OC)S(=O)(=O)c1cccc(C(=O)NCC(c2ccc(OC)cc2)N2CCCC2)c1 (stereo not drawn) | 27 | - | - | - | 0
CC1CCC(C(=O)NC(C(=O)Nc2ccccn2)C(C)C)CC1 (stereo not drawn) | 0 | - | - | - | -
Cn1c(N)c(C(=O)CSc2nn(-c3ccc(F)cc3)c(=S)s2)c(=O)n(C)c1=O | 52 | - | - | - | 0
CCCCN(Cc1ccco1)S(=O)(=O)c1ccc(-c2ccc(=O)[nH]n2)s1 | 0 | - | - | - | -
Cc1cc(C)c(NC(=O)Cn2nnc(C(=O)NCc3cccs3)c2N)c(C)c1 | 0 | 0 | 0 | 0 | -
CCOC(=O)c1c(CN2CCCCC2)oc2ccc(O)cc12 | 0 | 0 | 0 | 0 | -
C#CCOCCOCCOCCNc1nc(N2CCN(C(=O)[C@H]([C@@H](C)CC)n3cc([C@@H](N)Cc4ccc(O)cc4)nn3)CC2)nc(N2CCN(C(=O)[C@H](CCCCN)n3cc([C@@H](N)C(C)CC)nn3)CC2)n1 (stereo partly drawn) | 23 | 0 | 0 | 0 | 0
COC(=O)c1ccc2c(c1)C(=O)/C(=C/c1ccc(C)cc1)O2 | 0 | 0 | 0 | 0 | -
Cc1ccccc1OC1=NS(=O)(=O)c2ccccc21 | 0 | 0 | 0 | 0 | -
Cc1ccccc1NC(=O)CSc1nc(-c2ccccc2)cc(=O)[nH]1 | 0 | - | - | - | -
COc1cccc(-c2nnn(CC(=O)Nc3cc(OC)c(NC(=O)c4ccco4)cc3OC)n2)c1 | 17.4 | 0 | 0 | 0 | 0
CCCSC1=NN2CCCC(=O)N=C2S1 | 0 | 0 | 0 | 0 | -
Cc1nc2c(sc(=S)n2Cc2ccco2)c(=O)n1CC(=O)Nc1cc(F)ccc1F | 102.6 | - | - | - | 0
NNc1nc(Nc2ccccc2)nc(Nc2ccccc2)n1 | 46.4 | 0 | 0 | 0 | 0
Cc1cccc(-n2c(Cc3cc(=O)[nH]c(=O)[nH]3)nnc2SCC(=O)N2CCc3ccccc32)c1 | 38 | - | - | - | 0
O=C(Nc1ccc(NC(=O)c2cc3ccccc3o2)cc1)c1ccc2c(c1)OCCO2 | 42.5 | 0 | 0 | 0 | 0
CN(C)S(=O)(=O)Oc1ccsc1C(=O)Nc1ccc(Cl)cc1 | 0 | 0 | 0 | 0 | -
Cc1cccc(-c2noc(CNC(=O)Nc3ccc(F)cc3)n2)c1 | 0 | 0 | 0 | 0 | -
SMILES | dFosB act-1 | Efa HMGR inh | 14-3-3 Bad PPI | p47phox inh | dFosB act-2
NC(=O)Cn1cnc2nc3n(c2c1=O)CCC3 | 0 | 0 | 0 | 0 | -
COc1ccccc1N1CCN(C2=Nc3cccc4cccc2c34)CC1 | 26 | 0 | 0 | 0 | 0
O=C1CCC(=O)N1c1cccc(OS(=O)(=O)c2ccccc2)c1 | 0 | 0 | 0 | 0 | -
O=C(CSc1nc2ccccc2n1CCc1ccccc1)N1CCOCC1 | 0 | 0 | 0 | 0 | -
O=C(CN1C(=O)S/C(=C\c2ccccn2)C1=O)Nc1ccc(F)cc1 | 48 | - | - | - | 0
Cc1ccc2nc3c(c(N)c2c1)CCN3C | 17.6 | - | - | - | 0
Cc1ccc(/C=N\NC(=O)c2ccc(Cn3cc(Br)c([N+](=O)[O-])n3)o2)o1 | 26.6 | 0 | 0 | 0 | 0
O=C(O)Cc1ccc(NC(=O)c2ccc(NC(=O)c3ccco3)cc2)cc1 | 0 | 0 | 0 | 0 | -
Cc1cc(C)cc(N(CC(=O)NCc2ccccc2)C(=O)CCC(=O)Nc2ccccn2)c1 | 0 | - | - | - | -
Cn1c(=O)c(=O)n(C)c2cc(S(=O)(=O)N3CCOc4ccccc43)ccc21 | 0 | - | - | - | -
COc1ccc(-c2cc(-c3cccs3)c(C#N)c(SCC(=O)NCc3ccco3)n2)cc1 | 47 | 0 | 0 | 0 | 0
COc1ccc(Nc2ccc(OC)cc2)cc1 | - | - | 0 | 0 | -
Cc1c(Cl)cnc(NC(=O)COC(=O)c2cccs2)c1Cl | 0 | - | - | - | -
O=C(CSc1nc2sc3c(c2c(=O)n1-c1ccccc1)CCCC3)NCc1ccco1 | 52 | 0 | 0 | 0 | 0
CC1CCN(S(=O)(=O)c2ccc(C(=O)Nc3sccc3C(N)=O)cc2)CC1 | 53 | 0 | 0 | 0 | 0
Cc1c(C(=O)O)c(C(=O)O)nc2ccc(N3CCOCC3)cc12 | - | 0 | 0 | 0 | -
CN(C)S(=O)(=O)c1ccc(S(=O)(=O)NCc2ccc3c(c2)OCO3)cc1 | 36 | - | - | - | 0
CCOc1ccc(-c2nnn(CC(=O)Nc3cccc(OC)c3)n2)cc1OCC | 19.0 | 0 | 0 | 0 | 0
CCCNC(=S)N1CCN(Cc2ccc3c(c2)OCO3)CC1 | 0 | 0 | 0 | 0 | -
Cc1nnsc1C(=O)Nc1ccc(Cl)cc1Cl | 0 | 0 | 0 | 0 | -
CN(c1ccccc1)S(=O)(=O)c1cc(C(=O)N2CCN(c3ccccn3)CC2)ccc1Cl | 0 | 0 | 0 | 0 | -
CCc1ccc(C(C)NC(=O)C2CCCC2)cc1 (stereo not drawn) | 0 | - | - | - | -
CS(=O)(=O)NNC(=O)c1csc(Cc2c(Cl)sc3ccc(Cl)cc23)n1 | 36.4 | - | 0 | 0 | 0
CCOc1cc(/C=C2/NC(=O)N(CC(=O)Nc3cccc(C)c3)C2=O)ccc1O | 19 | 0 | 0 | 0 | 0
CCCC(=O)Nc1ccccc1-c1nnn(CC(=O)Nc2ccc(OCC)cc2)n1 | 41 | 0 | 0 | 0 | 0
SMILES | dFosB act-1 | Efa HMGR inh | 14-3-3 Bad PPI | p47phox inh | dFosB act-2
Cc1cccc(CSc2nc3ccncc3n2CC(=O)Nc2cc(C)cc(C)c2)c1 | 33 | 12 | 0 | 0 | 0
Cc1ccccc1COc1cccc(/C=N/NC(=O)c2nnn(-c3nonc3N)c2C)c1 | 24 | - | - | - | 0
COc1ccc(NS(=O)(=O)c2ccc(O)c(NC(=O)c3ccc(S(=O)(=O)N4CCCCCC4)cc3)c2)cc1 | 0 | 0 | 0 | 0 | -
C=CCNC(=O)c1cccc(NS(=O)(=O)c2ccc(Cl)cc2)c1 | 0 | 0 | 0 | 0 | -
Cc1cc(C)cc(NC(=O)Cn2nnc(C(=O)NCc3ccco3)c2N)c1 | 31.5 | - | - | - | 0
CC(C)C(c1nnnn1C1CCCCC1)N1CCCc2ccccc21 (stereo not drawn) | 0 | 0 | 0 | 0 | -
CCCn1c2c(c(O)c(C(=O)Nc3ccc(OCC)cc3)c1=O)CCCC2 | 0 | 0 | 0 | 0 | -
COc1ccc(N2C(=O)C3CCCN3C2c2cccc(C)c2)cc1Cl (stereo not drawn) | 0 | 0 | 0 | 0 | -
O=C(Nc1nc(-c2ccc(F)cc2)cs1)c1cccnc1 | 34.4 | 0 | 0 | 0 | 0
COc1ccccc1/C(C)=N/NC(=O)c1nnn(-c2nonc2N)c1C(C)C | 0 | - | - | - | -
